Test results published in PubChem BioAssay AID504727 (Broad Institute, 2011).
Values without a mark were called inactive.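 Rule for the calls: active = fitted half-maximal concentration AC50 at or below ten times the highest valid tested dose, with signal falling as DNA is displaced (actives reach about 34 µM in these data); inconclusive = flat fit at moderate signal loss, or poor fit quality; inactive = the rest, including signal rising instead of falling.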

experiment: acridine orange-DNA binding displacement – biochemical, fluorescence polarization, cherry-picked samples, set 2, artefact control for KSHV LANA DNA-binding inhibitor project, dose response (AID 504727); details: series mostly up to 35 µM; activity change, negative = DNA displacement: at the top concentration;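 note: 0% = median of neutral control wells and -100% = mitoxantrone positive control wells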

SMILES	activity change, negative = DNA displacement [%]
CC(C)(C)OC(=O)N1CCC[C@H]1c1nnc(SCc2cccc(Cl)c2)o1	4.37
CCOC(=O)CCCn1c(C)nc(=O)c(-c2ccccc2)c1C	-0.814
Oc1ccc(-c2nc3ccccn3c2NCc2ccco2)cc1	2.5
O=C(NCCCO)c1ccc2nc(-c3ccco3)c(-c3ccco3)nc2c1	-3.41
CN(C)CCCNC(=O)c1ccccc1Oc1ccccc1	-0.636
O=C(O)c1ccccc1NS(=O)(=O)c1ccc(N/N=C/c2ccc(O)c(O)c2)c([N+](=O)[O-])c1	2.24
COc1ccc(N(CC(=O)NCc2ccc3c(c2)OCO3)C(=O)c2csnn2)cc1	5.2
COc1[nH]c(/N=C/c2ccccc2)c(C#N)c1C#N	-1.88
CS(=O)(=O)c1cccc(C(=O)Oc2ccccc2)c1	2.74
COc1ccc(NS(=O)(=O)c2cccc3ccccc23)cc1	3.43
COc1cccc(-c2cc(C(=O)N3CCN(S(=O)(=O)c4ccccc4)CC3)[nH]n2)c1	-0.76
COC(=O)Cn1c(=NC(=O)c2sc3ccccc3c2Cl)sc2cc(S(N)(=O)=O)ccc21	9.39
Cc1cc(NS(=O)(=O)c2ccc(Nc3nc(-c4sc(N)nc4C)cs3)cc2)no1	11.1
CCOC(=O)c1c(C)n(C)c2ccc(OCCN(C)C)cc12	-7.91
NNc1nnc2c3cc(F)ccc3n(Cc3ccccc3)c2n1	3.5
C=CCNC(=O)c1cn(CC)c2cc(N3CCN(C(=O)c4ccco4)CC3)c(F)cc2c1=O	-5.64
COC(=O)c1sc(C(F)(F)F)c(-c2ccccc2)c1S(=O)(=O)N1CCOCC1	2.04
